Key:
Test in all cases: DAPPL (digital affinity profiling via proximity ligation, sequencing); 10 mM Tris-HCl pH 7.5, 50 mM NaCl, 1 mM DTT, 4% glycerol, room temperature, 30 min; GST-TFs on glutathione beads, 16-mer random dsDNA library, 0.1% formaldehyde crosslink after washing; high values mean tight binding
FEV = biological target: T1, FEV (Homo sapiens, UniProt Q99581 1-238); conditions: protein: recombinant; tags: N-terminal GST; dsDNA, one strand shown
T1 sequence: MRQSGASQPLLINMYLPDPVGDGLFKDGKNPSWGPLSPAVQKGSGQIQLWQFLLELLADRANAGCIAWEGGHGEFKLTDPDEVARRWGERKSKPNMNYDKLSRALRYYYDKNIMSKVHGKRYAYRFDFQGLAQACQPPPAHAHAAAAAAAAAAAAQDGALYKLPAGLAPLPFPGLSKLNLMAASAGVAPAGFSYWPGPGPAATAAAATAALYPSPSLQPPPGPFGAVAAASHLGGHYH
Outline: (§1)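 Binding signal is defined as a hexamer's read frequency for one factor over its frequency for the tag-only sample. To obtain reads, GST-fused human transcription factors were expressed in yeast, captured on glutathione beads, barcoded with DNA and pooled with that sample. Pools met 200 nmole of a 16-mer random double-stranded DNA library in Tris/NaCl/DTT/glycerol buffer for 30 min at room temperature before washing, 0.1% formaldehyde crosslinking, proximity ligation (BsaI/T4 ligase, 1 h, 37 °C), PCR and Illumina NextSeq500 sequencing.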

ETV5 = ETV5 (Homo sapiens, UniProt P41161 1-510); conditions: protein: recombinant; tags: N-terminal GST; dsDNA, one strand shown
Outline: as §1

HSF1 = HSF1 (Homo sapiens, UniProt Q00613 1-529); conditions: protein: recombinant; tags: N-terminal GST; chain copies: 3; dsDNA, one strand shown
Outline: as §1

SPIC = biological target: T2, SPIC (Homo sapiens, UniProt Q8N5J4 1-248); conditions: protein: recombinant; tags: N-terminal GST; dsDNA, one strand shown
T2 sequence: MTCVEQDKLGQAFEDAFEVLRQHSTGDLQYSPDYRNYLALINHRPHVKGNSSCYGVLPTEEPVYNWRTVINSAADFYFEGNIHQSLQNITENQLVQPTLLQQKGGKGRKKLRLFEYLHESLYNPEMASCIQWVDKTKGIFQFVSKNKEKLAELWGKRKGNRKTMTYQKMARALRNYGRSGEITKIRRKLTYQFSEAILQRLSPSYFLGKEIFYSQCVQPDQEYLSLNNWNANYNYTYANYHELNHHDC
Outline: as §1

ELF4 = ELF4 (Homo sapiens, UniProt Q99607 1-663); conditions: protein: recombinant; tags: N-terminal GST; dsDNA, one strand shown
Outline: as §1

ELK4 = biological target: T3, ELK4 (Homo sapiens, UniProt P28324-2 1-405); conditions: protein: recombinant; tags: N-terminal GST; dsDNA, one strand shown
T3 sequence: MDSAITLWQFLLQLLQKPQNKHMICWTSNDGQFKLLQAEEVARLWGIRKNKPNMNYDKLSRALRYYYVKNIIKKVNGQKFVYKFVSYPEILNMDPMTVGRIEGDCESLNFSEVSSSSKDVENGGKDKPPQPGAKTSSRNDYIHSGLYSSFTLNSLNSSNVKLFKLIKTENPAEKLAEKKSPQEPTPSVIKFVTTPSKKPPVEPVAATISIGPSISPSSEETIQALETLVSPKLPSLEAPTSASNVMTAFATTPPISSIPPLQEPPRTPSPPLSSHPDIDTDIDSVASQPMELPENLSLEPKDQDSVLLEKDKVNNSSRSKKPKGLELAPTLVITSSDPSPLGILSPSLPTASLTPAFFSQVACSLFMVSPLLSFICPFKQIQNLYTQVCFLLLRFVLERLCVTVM
Outline: as §1

ETV2 = biological target: T4, ETV2 (Homo sapiens, UniProt O00321 1-342); conditions: protein: recombinant; tags: N-terminal GST; dsDNA, one strand shown
T4 sequence: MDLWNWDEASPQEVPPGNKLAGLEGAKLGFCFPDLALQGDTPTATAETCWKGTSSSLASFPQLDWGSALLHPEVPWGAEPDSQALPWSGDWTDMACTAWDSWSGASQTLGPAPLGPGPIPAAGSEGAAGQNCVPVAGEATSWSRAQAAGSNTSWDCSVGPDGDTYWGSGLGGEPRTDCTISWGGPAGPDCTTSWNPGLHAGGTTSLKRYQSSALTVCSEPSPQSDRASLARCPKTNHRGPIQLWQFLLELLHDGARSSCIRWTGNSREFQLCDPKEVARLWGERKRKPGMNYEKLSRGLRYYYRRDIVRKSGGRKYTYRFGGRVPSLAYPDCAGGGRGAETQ
Outline: as §1

ELF3 = biological target: T5, ELF3 (Homo sapiens, UniProt P78545 1-371); conditions: protein: recombinant; tags: N-terminal GST; dsDNA, one strand shown
T5 sequence: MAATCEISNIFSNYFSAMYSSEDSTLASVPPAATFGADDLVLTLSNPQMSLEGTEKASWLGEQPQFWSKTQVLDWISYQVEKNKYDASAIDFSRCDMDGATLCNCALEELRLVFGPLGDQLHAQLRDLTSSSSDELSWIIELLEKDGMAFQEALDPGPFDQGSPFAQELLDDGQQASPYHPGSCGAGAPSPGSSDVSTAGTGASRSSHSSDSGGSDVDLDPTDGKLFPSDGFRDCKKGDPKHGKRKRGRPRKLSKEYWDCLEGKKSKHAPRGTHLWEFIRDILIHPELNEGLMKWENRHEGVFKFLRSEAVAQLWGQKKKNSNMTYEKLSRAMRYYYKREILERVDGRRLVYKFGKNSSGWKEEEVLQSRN
Outline: as §1

CRX = CRX (Homo sapiens, UniProt O43186 1-299); conditions: protein: recombinant; tags: N-terminal GST; dsDNA, one strand shown
Outline: as §1

ETV1 = ETV1 (Homo sapiens, UniProt P50549 1-477); conditions: protein: recombinant; tags: N-terminal GST; dsDNA, one strand shown
Outline: as §1

ERF = biological target: T6, ERF (Homo sapiens, UniProt P50548 1-548); conditions: protein: recombinant; tags: N-terminal GST; dsDNA, one strand shown
T6 sequence: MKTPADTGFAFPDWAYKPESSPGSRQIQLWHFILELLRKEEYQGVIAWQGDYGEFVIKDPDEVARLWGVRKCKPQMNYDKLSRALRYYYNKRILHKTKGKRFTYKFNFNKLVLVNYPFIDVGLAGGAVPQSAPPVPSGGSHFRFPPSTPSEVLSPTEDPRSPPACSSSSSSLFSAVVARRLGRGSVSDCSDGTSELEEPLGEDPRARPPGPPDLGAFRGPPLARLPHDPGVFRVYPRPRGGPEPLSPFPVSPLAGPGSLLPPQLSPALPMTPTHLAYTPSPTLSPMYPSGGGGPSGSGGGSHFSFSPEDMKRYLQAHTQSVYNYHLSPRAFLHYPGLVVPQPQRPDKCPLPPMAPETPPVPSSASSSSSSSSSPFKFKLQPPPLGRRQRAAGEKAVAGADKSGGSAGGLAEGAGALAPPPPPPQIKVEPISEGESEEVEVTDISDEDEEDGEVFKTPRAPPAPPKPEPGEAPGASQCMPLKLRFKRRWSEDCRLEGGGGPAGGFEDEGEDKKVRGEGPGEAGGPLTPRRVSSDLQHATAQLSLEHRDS
Outline: as §1

ETV3L = biological target: T7, ETV3L (Homo sapiens, UniProt Q6ZN32 1-361); conditions: protein: recombinant; tags: N-terminal GST; dsDNA, one strand shown
T7 sequence: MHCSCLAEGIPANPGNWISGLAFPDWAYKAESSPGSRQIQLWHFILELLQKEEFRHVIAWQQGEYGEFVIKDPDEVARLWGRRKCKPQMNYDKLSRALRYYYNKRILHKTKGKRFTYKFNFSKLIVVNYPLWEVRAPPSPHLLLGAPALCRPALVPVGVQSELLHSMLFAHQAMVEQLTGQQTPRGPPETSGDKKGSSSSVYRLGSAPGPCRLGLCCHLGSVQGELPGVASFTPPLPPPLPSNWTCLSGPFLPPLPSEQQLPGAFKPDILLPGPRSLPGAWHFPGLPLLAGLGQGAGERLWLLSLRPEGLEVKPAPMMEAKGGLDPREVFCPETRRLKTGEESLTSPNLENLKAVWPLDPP
Outline: as §1

ETS2 = biological target: T8, ETS2 (Homo sapiens, UniProt P15036 1-469); conditions: protein: recombinant; tags: N-terminal GST; dsDNA, one strand shown
T8 sequence: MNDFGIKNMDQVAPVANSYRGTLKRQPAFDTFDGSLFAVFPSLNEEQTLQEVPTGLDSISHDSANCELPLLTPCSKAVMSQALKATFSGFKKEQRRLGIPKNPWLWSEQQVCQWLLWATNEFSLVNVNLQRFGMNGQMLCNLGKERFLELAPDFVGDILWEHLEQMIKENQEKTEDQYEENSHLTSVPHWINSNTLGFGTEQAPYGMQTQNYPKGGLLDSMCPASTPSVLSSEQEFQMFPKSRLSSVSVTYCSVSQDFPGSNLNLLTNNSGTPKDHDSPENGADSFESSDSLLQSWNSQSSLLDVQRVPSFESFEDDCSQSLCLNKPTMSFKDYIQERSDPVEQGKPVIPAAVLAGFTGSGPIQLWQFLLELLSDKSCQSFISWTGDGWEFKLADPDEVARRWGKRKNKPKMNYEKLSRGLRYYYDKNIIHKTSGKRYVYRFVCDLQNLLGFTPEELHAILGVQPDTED
Outline: as §1

SPDEF = biological target: T9, SPDEF (Homo sapiens, UniProt O95238 1-335); conditions: protein: recombinant; tags: N-terminal GST; dsDNA, one strand shown
T9 sequence: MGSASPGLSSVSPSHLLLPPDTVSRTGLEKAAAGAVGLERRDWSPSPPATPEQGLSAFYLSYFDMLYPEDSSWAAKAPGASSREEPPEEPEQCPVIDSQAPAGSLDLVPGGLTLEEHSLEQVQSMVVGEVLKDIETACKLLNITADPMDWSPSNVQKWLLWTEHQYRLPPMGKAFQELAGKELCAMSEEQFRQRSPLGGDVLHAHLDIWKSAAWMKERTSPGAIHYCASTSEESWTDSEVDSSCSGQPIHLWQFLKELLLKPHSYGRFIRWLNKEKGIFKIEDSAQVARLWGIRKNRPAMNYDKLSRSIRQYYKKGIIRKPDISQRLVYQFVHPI
Outline: as §1

ETV7 = biological target: T10, ETV7 (Homo sapiens, UniProt Q9Y603 1-341); conditions: protein: recombinant; tags: N-terminal GST; dsDNA, one strand shown
T10 sequence: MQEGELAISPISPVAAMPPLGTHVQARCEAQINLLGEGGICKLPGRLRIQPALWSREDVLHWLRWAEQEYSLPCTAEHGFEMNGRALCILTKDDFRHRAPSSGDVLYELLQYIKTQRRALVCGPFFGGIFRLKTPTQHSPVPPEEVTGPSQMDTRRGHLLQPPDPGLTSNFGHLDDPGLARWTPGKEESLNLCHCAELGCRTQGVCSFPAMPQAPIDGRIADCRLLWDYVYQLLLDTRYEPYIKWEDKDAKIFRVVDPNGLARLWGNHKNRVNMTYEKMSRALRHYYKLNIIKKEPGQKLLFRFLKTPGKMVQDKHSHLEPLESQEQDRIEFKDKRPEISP
Outline: as §1

ELF5 = biological target: T11, ELF5 (Homo sapiens, UniProt Q9UKW6-2 1-255); conditions: protein: recombinant; tags: N-terminal GST; dsDNA, one strand shown
T11 sequence: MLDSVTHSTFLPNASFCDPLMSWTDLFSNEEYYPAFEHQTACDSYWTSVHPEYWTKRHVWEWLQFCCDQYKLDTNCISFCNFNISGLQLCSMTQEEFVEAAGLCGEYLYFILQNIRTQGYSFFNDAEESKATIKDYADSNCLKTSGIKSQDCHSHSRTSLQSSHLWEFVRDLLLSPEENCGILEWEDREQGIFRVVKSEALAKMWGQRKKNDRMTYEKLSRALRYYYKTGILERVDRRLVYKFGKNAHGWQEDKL
Outline: as §1

ETV3 = biological target: T12, ETV3 (Homo sapiens, UniProt P41162-2 1-143); conditions: protein: recombinant; tags: N-terminal GST; dsDNA, one strand shown
T12 sequence: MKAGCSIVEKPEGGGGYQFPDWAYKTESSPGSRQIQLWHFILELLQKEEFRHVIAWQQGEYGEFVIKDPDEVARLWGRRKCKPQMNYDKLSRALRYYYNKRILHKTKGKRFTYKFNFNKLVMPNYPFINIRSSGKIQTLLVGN
Outline: as §1

ETV6 = ETV6 (Homo sapiens, UniProt P41212 1-452); conditions: protein: recombinant; tags: N-terminal GST; dsDNA, one strand shown
Outline: as §1

Sequence of CRX (O43186 whole entry): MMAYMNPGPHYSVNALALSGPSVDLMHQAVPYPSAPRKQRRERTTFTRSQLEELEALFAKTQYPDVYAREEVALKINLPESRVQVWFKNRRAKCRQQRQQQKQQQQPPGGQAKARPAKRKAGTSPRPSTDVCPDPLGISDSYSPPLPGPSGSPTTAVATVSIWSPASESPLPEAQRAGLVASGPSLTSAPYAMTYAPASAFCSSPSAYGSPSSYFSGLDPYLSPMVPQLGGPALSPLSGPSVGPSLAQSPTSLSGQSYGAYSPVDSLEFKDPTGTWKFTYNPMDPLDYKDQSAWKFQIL
Sequence of ETV5 (P41161 whole entry): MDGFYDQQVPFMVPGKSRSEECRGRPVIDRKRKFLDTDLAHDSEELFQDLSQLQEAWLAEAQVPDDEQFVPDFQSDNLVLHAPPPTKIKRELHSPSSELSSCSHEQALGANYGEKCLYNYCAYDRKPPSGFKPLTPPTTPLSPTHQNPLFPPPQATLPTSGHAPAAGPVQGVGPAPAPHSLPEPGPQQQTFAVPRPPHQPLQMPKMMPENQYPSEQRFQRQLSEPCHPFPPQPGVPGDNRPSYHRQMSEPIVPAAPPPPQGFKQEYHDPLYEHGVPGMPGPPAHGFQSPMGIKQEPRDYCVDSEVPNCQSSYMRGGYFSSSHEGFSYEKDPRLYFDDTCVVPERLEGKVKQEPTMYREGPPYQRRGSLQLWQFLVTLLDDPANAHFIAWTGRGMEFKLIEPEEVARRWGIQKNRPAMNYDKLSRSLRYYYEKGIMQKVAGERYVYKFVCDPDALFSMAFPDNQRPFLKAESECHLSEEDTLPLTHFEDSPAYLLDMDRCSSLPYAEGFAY
Sequence of ETV1 (P50549 whole entry): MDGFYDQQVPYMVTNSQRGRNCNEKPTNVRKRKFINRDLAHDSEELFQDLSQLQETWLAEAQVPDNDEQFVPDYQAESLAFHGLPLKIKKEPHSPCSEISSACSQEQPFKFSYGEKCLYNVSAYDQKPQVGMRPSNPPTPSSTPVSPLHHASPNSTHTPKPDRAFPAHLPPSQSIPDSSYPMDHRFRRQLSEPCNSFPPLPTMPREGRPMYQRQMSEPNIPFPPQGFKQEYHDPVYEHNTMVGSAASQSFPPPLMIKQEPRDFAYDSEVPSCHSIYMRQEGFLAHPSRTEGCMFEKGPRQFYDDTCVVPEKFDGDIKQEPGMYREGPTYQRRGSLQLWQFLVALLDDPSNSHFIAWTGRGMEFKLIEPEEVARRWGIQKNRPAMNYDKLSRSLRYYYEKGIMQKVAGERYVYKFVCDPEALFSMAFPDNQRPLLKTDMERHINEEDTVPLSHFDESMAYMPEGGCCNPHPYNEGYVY
Sequence of ETV6 (P41212 whole entry): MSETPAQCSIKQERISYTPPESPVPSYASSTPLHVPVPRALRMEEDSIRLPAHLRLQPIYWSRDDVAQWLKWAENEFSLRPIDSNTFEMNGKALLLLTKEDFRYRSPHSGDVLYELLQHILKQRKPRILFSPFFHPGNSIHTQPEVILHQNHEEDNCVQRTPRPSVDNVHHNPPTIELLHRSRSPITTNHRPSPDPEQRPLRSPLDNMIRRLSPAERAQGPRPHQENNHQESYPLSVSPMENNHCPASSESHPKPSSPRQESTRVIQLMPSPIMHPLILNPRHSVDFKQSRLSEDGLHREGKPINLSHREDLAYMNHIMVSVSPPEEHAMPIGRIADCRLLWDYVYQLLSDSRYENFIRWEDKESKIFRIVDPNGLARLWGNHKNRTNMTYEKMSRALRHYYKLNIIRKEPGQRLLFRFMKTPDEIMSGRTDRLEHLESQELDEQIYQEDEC
Sequence of ELF4 (Q99607 whole entry): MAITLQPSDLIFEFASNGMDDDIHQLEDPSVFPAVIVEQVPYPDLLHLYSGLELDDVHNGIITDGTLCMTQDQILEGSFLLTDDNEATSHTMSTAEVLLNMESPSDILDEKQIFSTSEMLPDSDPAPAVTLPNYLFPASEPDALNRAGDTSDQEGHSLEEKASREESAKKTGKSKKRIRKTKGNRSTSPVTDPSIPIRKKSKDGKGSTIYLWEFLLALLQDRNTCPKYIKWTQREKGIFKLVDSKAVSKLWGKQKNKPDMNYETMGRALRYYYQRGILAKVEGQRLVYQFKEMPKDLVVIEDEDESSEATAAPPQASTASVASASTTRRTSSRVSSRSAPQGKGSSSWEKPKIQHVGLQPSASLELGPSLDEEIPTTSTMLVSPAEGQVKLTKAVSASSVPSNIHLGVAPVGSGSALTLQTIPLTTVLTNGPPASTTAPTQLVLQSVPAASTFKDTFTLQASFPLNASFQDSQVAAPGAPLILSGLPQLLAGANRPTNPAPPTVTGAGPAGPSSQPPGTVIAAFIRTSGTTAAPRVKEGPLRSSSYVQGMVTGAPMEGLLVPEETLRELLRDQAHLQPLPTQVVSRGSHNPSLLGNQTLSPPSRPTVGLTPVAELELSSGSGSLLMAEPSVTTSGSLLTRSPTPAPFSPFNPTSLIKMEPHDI
Sequence of HSF1 (Q00613 whole entry): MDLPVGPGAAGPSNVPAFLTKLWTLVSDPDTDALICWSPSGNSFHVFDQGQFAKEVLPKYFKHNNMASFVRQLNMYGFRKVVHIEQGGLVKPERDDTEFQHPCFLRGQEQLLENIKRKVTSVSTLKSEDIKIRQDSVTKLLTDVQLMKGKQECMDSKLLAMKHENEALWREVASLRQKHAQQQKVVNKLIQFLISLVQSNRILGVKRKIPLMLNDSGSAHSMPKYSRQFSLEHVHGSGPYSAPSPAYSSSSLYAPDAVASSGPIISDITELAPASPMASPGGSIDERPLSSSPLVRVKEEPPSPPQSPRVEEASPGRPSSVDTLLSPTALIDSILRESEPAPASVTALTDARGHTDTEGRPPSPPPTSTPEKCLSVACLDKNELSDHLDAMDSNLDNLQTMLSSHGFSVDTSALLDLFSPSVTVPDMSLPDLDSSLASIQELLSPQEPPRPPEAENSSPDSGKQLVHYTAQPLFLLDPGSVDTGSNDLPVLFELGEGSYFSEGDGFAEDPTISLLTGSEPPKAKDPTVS

In the case of ATGATC, the binding signal (FEV) is reported as 1.14 fold enrichment (6-mer frequency, TF over GST control), the binding signal (ETV5) is reported as 1.24 fold enrichment (6-mer frequency, TF over GST control) and the binding signal (HSF1) is reported as 1.59 fold enrichment (6-mer frequency, TF over GST control). The binding signal (SPIC) was 1.38 fold enrichment (6-mer frequency, TF over GST control), the binding signal (ELF4) was 1.21 fold enrichment (6-mer frequency, TF over GST control) and the binding signal (ELK4) was 1.16 fold enrichment (6-mer frequency, TF over GST control). For the same sequence, the binding signal (ETV2) was 1.15 fold enrichment (6-mer frequency, TF over GST control), the binding signal (ELF3) was 1.19 fold enrichment (6-mer frequency, TF over GST control) and the binding signal (CRX) was 1.74 fold enrichment (6-mer frequency, TF over GST control). The binding signal (ETV1) was 1.1 fold enrichment (6-mer frequency, TF over GST control), the binding signal (ERF) was 1.33 fold enrichment (6-mer frequency, TF over GST control) and the binding signal (ETV3L) was 1.22 fold enrichment (6-mer frequency, TF over GST control). The binding signal (ETS2) was 1.16 fold enrichment (6-mer frequency, TF over GST control), the binding signal (SPDEF) was 1.27 fold enrichment (6-mer frequency, TF over GST control) and the binding signal (ETV7) was 1.22 fold enrichment (6-mer frequency, TF over GST control). For the same sequence, the binding signal (ELF5) was 1.22 fold enrichment (6-mer frequency, TF over GST control), the binding signal (ETV3) was 1.2 fold enrichment (6-mer frequency, TF over GST control) and the binding signal (ETV6) was 1.19 fold enrichment (6-mer frequency, TF over GST control).

Source: paper PMC7862700, “An all-to-all approach to the identification of sequence-specific readers for epigenetic DNA modifications on cytosine”
